# Experimental data published in PubChem BioAssay (NCATS).
# Several values for one entry are separate records, joined by “and”; a condition that tells them apart may be missing. Equal values may be shown once. Records with an inconclusive call do not appear. Where a call stands in place of a potency, no number is given. Activity calls are given as the source filed them. Unless noted, calls follow the shape of the full dose curve.
# Legend:
# [1] = target: Peroxisome proliferator-activated receptor delta (Homo sapiens) (UniProt Q03181); assay: qHTS assay for small molecule agonists of peroxisome proliferator-activated receptor delta signaling (AID 588534)
# Peroxisome proliferator-activated receptor delta (Homo sapiens), sequence (Q03181 whole entry, looked up): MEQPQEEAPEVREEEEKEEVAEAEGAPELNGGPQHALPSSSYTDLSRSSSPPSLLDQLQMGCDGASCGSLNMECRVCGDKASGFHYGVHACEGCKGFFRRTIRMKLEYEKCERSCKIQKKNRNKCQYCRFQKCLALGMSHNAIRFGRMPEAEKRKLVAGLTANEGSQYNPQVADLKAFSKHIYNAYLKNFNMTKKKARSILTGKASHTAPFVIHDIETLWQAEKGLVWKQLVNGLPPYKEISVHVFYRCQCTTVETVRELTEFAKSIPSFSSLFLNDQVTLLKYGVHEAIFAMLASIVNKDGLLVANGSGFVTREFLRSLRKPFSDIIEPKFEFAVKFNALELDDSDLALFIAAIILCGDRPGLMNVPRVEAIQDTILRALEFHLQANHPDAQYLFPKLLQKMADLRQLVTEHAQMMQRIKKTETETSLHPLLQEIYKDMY
# How it was run: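 Titration series tested in agonist mode on beta-lactamase reporter cells; 18 hrs at 37 C after a 5 hr pre-incubation. Readout: CCF4 fluorescence, 2 hrs RT. Hill equation gives EC50 and maximal response.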
# [2] = qHTS for Inhibitors of the Functional Ribonucleoprotein Complex (vRNP) of Lassa (LASV) Arenavirus: LASV Primary Screen - GLuc reporter signal (AID 1347082; calls by dose curve; tested in HEK293 reporter line; also: nearly all actives have a fitted effect of over 60% in size)
# [3] = qHTS for Inhibitors of the Functional Ribonucleoprotein Complex (vRNP) of Lassa (LASV) Arenavirus: Viability assay - alamar blue signal for LASV Primary Screen (AID 1347083; calls by dose curve; tested in HEK293 reporter line; also: nearly all actives have a fitted effect of over 80% in size)
# [4] = qHTS for Inhibitors of the Functional Ribonucleoprotein Complex (vRNP) of Lymphocytic Choriomeningitis Arenaviruses (LCMV): Viability assay - alamar blue signal for LCMV Primary Screen (AID 1347085; calls by dose curve; tested in HEK293 reporter line; also: nearly all actives have a fitted effect of over 80% in size)
# [5] = target: Nucleoprotein (Lymphocytic choriomeningitis virus (strain Armstrong)) (UniProt P09992); assay: qHTS for Inhibitors of the Functional Ribonucleoprotein Complex (vRNP) of Lymphocytic Choriomeningitis Arenaviruses (LCMV): LCMV Primary Screen - GLuc reporter signal (AID 1347086); also: nearly all actives have a fitted effect of over 70% in size
# Nucleoprotein (Lymphocytic choriomeningitis virus (strain Armstrong)), sequence (P09992 whole entry, looked up): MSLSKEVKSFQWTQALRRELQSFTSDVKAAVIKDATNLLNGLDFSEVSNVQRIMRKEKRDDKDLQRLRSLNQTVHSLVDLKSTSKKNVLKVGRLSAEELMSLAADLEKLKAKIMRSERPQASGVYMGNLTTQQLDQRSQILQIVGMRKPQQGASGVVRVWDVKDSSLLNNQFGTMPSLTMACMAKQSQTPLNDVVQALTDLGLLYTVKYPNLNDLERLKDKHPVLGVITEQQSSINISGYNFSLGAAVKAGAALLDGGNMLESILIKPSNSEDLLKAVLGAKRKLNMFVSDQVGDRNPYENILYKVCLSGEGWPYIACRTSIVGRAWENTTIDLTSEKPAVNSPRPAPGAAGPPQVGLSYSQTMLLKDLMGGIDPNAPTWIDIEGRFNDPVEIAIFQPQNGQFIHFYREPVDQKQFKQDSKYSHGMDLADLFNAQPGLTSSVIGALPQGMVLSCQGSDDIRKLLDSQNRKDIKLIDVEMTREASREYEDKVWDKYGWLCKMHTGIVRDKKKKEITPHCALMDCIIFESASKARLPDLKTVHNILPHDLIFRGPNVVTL
# [6] = qHTS profiling for inhibitors of Plasmodium falciparum (3D7) proliferation (AID 743322);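 also: infected erythrocytes exposed to compound for 72 h before lysis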; conditions: P. falciparum 3D7 proliferation; at 28.7 µM (top of the series)
# How it was run: (§1)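 Parasite DNA was quantified by SYBR Green I fluorescence (ex 485, em 535 nm) after overnight lysis in saponin/Triton buffer at room temperature. Cultures at 0.3% parasitemia and 2.5% hematocrit were first exposed to compound for 72 h at 37 C; signals were normalised to artemisinin (0.29 uM) and vehicle wells.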
# [7] = qHTS profiling for inhibitors of Plasmodium falciparum (DD2) proliferation (AID 743323; call rule not given here); conditions: lower = more inhibition; at 28.7 µM (top of the series)
# How it was run: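 Parasite proliferation measured via DNA-dye fluorescence, as uninfected erythrocytes lack DNA. Cultures at 0.3% parasitemia and 2.5% hematocrit incubated 72 h with compound; signal scaled between vehicle and 0.29 uM artemisinin wells.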
# [8] = qHTS profiling for inhibitors of Plasmodium falciparum (HB3) proliferation (AID 743324; active = well fitted curve in the direction sought with a large enough effect; an effect the other way counts as inactive or inconclusive); conditions: Plasmodium falciparum HB3 blood-stage proliferation; at 28.7 µM (top of the series)
# How it was run: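 SYBR Green fluorescence (485 ex/535 em) of lysed cultures, incubated overnight at room temperature in the dark, quantifies parasite DNA. Infected erythrocytes at 0.3% parasitemia and 2.5% hematocrit were exposed 72 h; values normalized to DMSO and 0.29 uM artemisinin controls.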
# [9] = qHTS profiling of the MIPE4 collection as inhibitors of Plasmodium falciparum (3D7) proliferation (AID 743344; call rule not given here); conditions: P. falciparum 3D7 in erythrocytes, SYBR Green DNA fluorescence, 72 h; at 28.5 µM (top of the series) unless noted
# How it was run: as §1
# [10] = qHTS profiling of the MIPE4 collection as inhibitors of Plasmodium falciparum (DD2) proliferation (AID 743345; call rule not given here); conditions: P. falciparum Dd2 in erythrocytes, SYBR Green DNA, 72 h; at 28.5 µM (top of the series) unless noted
# How it was run: as §1
# [11] = qHTS profiling of the MIPE4 collection as inhibitors of Plasmodium falciparum (DD2) proliferation (Rep 2) (AID 743346; call rule not given here); conditions: P. falciparum Dd2 in erythrocytes, SYBR Green DNA, 72 h; at 28.5 µM (top of the series) unless noted
# How it was run: as §1
# [12] = target: Bile acid receptor (Homo sapiens) (UniProt Q96RI1); assay: qHTS assay for small molecule agonists of farnesoid X receptor signaling (AID 588527); conditions: HEK293T FXR-UAS-bla, beta-lactamase ratio, 16 h; activation: stronger effect = higher value
# Bile acid receptor (Homo sapiens), sequence (Q96RI1 whole entry, looked up): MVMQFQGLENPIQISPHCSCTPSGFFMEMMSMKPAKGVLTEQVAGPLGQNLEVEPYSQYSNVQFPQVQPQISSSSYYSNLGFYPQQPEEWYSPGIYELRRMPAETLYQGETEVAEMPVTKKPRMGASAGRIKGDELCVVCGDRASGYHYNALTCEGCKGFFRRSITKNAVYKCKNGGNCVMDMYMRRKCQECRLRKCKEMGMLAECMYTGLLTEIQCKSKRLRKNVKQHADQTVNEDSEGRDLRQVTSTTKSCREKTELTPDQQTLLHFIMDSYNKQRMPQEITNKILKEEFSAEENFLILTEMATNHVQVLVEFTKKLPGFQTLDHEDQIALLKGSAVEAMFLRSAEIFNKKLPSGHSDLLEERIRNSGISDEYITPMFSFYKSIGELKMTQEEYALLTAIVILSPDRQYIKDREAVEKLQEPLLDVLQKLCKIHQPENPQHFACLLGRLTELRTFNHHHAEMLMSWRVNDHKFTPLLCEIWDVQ
# How it was run: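 Quantitative HTS used FXR-UAS-bla HEK293T cells with 16 h compound incubation at 37 C. EC50 values came from concentration-response curves normalized to chenodeoxycholic acid.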
# [13] = target: Cytochrome P450 3A4 (Homo sapiens) (UniProt P08684); assay: qHTS Assay for Inhibitors and Substrates of Cytochrome P450 3A4 (AID 884; active = well fitted curve in the direction sought with a large enough effect; an effect the other way counts as inactive or inconclusive; also: potency is read from the fitted curve at half-maximal effect; nearly all actives have a fitted effect of over 50% in size)
# Cytochrome P450 3A4 (Homo sapiens), sequence (P08684 whole entry, looked up): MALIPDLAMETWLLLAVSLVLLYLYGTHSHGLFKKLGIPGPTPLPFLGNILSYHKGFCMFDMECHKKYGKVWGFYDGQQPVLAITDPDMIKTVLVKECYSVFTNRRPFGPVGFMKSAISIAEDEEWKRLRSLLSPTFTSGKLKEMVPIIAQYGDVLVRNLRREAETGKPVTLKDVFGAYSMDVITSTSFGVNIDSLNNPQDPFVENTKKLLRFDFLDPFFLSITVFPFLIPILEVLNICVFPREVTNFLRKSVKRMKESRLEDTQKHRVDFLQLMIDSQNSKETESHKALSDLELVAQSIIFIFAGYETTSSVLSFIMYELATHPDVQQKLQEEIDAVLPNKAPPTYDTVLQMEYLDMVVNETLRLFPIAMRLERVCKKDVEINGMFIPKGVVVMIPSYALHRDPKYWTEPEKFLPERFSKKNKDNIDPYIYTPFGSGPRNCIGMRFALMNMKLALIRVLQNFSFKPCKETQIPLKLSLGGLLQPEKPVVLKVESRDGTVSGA
# How it was run: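 Luminescent readout of luciferin produced by CYP3A4 (20 nM) dealkylation of Luciferin-PPXE, 25 uM (its KM). NADPH-driven reaction ran 60 min at RT after 10 min compound preincubation; data scaled to 57 uM ketoconazole as 100% inhibition.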
# [14] = target: Cytochrome P450 3A4 (Homo sapiens) (UniProt P08684); assay: qHTS Assay for Activators of Cytochrome P450 3A4 (AID 885; active = well fitted curve in the direction sought with a large enough effect; an effect the other way counts as inactive or inconclusive; also: nearly all actives have a fitted effect of over 65% in size)
# How it was run: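 Using 20nM recombinant human CYP3A4 in potassium phosphate (200mM), substrate Luciferin-PPXE at 25uM, luminescent luciferin detection followed a 60-min RT NADPH reaction; data scaled to 57 uM ketoconazole.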
# [15] = qHTS assay for small molecule agonists of the antioxidant response element (ARE) signaling pathway (AID 651741; active = well fitted activation curve with a large enough effect in the signal ratio; the % refers to the signal ratio)
# How it was run: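 Beta-lactamase reporter expression driven by the antioxidant response element in HepG2 cells was detected by fluorescence with LiveBLAzer B/G FRET substrate (2 h, room temperature) following 16 h compound treatment at 37 C.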
# [16] = Validation screen for inhibitors of Lassa infection (AID 463096)
# [17] = Inducers of the Endoplasmic Reticulum Stress Response (ERSR) in human glioma: Validation (AID 504836; active = well fitted curve in the direction sought with a large enough effect; an effect the other way counts as inactive or inconclusive)
# How it was run: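 Stably transfected U87-MG human glioma cells carrying a GRP78-based luminescent sensor were seeded at 1000 cells/well, pin-dosed with compounds and incubated 16 h. Luciferase reagent was then added, and end-point luminescence was read after 10 min at room temperature.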
# [18] = target: Alpha-galactosidase (Coffea arabica) (UniProt Q42656); assay: Counterscreen for Glucocerebrosidase Inhibitors: qHTS Assay for Coffee Bean alpha-Galactosidase at pH 4.5 (AID 957; active = well fitted curve in the direction sought with a large enough effect; an effect the other way counts as inactive or inconclusive)
# Alpha-galactosidase (Coffea arabica), sequence (Q42656 whole entry, looked up): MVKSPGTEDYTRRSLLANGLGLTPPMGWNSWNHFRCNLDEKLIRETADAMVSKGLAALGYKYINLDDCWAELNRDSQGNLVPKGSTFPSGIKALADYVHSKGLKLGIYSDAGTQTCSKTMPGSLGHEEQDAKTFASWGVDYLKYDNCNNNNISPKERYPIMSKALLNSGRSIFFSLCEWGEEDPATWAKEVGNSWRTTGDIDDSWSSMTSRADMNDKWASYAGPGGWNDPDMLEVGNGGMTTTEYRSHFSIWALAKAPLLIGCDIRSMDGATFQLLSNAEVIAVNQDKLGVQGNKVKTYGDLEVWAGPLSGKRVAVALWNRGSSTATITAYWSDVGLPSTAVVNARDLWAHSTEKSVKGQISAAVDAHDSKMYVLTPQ
# How it was run: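 Fluorogenic read-out: 4-methylumbelliferone at Ex 365/Em 440 nm after NaOH/glycine stop (pH 10). Enzyme 2 nM, 4-MU-alpha-galactoside 80 uM, citrate buffer pH 4.5, 20 min RT; normalized to no-enzyme and enzyme controls.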
# [19] = target: Alpha-galactosidase (Coffea arabica) (UniProt Q42656); assay: Counterscreen for Glucocerebrosidase Inhibitors: qHTS Assay for Coffee Bean alpha-Galactosidase at pH 5.9 (AID 998; active = well fitted curve in the direction sought with a large enough effect; an effect the other way counts as inactive or inconclusive)
# How it was run: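 In 50 mM citric acid pH 5.9 with 0.005% Tween-20, coffee bean enzyme hydrolyses 80 uM 4-MU alpha-D-galactopyranoside over 20 min at RT. Activity is normalized to controls; AC50 comes from Hill-modelled concentration-response data.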
smiles,measurement,setting,value
COc1ccc(OC)cc1,Potency,[1],inactive
same,Potency,[2],inactive
same,Potency,[3],inactive
same,Potency,[4],inactive
same,Potency,[5],inactive
C1CCC2(CCCCO2)OC1,Potency,[1],inactive
same,Potency,[2],inactive
same,Potency,[3],inactive
same,Potency,[4],inactive
same,Potency,[5],inactive
CCCCCCCCCCCCCCCC,Potency,[1],inactive
same,Potency,[2],inactive
same,Potency,[3],inactive
same,Potency,[4],inactive
same,Potency,[5],inactive
O=C(C[C@@H]1NCCC[C@@H]1O)Cn1cnc2ccccc2c1=O,remaining parasite growth % (stronger effect = lower value),[6],-0.414%
same,"activity, percent of control",[7],-0.451%
same,"remaining proliferation (% of control), lower = more inhibition",[8],-0.569%
same,"parasite growth, % of DMSO control",[9],4.79%
same,"parasite growth remaining, % of DMSO control (lower = more inhibition)",[10],6.53%
same,"parasite growth, % of control (lower = inhibition)",[11],22.5%
same,Potency,[2],inactive
same,Potency,[3],inactive
same,Potency,[4],inactive
same,Potency,[5],inactive
COC(=O)CCCC(=O)OC,activation,[12],-3.54% (inactive)
same,Potency,[1],inactive
same,Potency,[2],inactive
same,Potency,[3],inactive
same,Potency,[4],inactive
same,Potency,[5],inactive
O=C(Nc1ccccc1)Nc1ccccc1,Potency,[1],inactive
same,Potency,[2],inactive
same,Potency,[3],inactive
same,Potency,[4],inactive
same,Potency,[5],inactive
CON=C(C(=O)N[C@@H]1C(=O)N2C(C(=O)O)=C(Cn3ccc(=N)n3CCO)CS[C@H]12)c1csc(N)n1,"parasite growth, % of DMSO control",[9],60.9%
same,"parasite growth remaining, % of DMSO control (lower = more inhibition)",[10],93.5%
same,"parasite growth, % of control (lower = inhibition)",[11],92%
same,Potency,[2],inactive
same,Potency,[3],inactive
same,Potency,[4],inactive
same,Potency,[5],inactive
CC(=O)OCCC(C)C,Potency,[1],inactive
same,Potency,[2],inactive
same,Potency,[3],inactive
same,Potency,[4],inactive
same,Potency,[5],inactive
CCCCCC1CCC(=O)O1 (centres undefined),activation,[12],0.301% (inactive)
same,Potency,[1],inactive
same,Potency,[2],inactive
same,Potency,[3],inactive
same,Potency,[4],inactive
same,Potency,[5],inactive
CCCCCCCCCC(C)=O,Potency,[1],inactive
same,Potency,[2],inactive
same,Potency,[3],inactive
same,Potency,[4],inactive
same,Potency,[5],inactive
CC(C)=CCC/C(C)=C/CC/C(C)=C/CO,Potency,[1],inactive
same,Potency,[2],inactive
same,Potency,[3],inactive
same,Potency,[4],inactive
same,Potency,[5],inactive
CCC(=O)OCCc1ccccc1,activation,[12],0.429% (inactive)
same,Potency,[1],inactive
same,Potency,[2],inactive
same,Potency,[3],inactive
same,Potency,[4],inactive
same,Potency,[5],inactive
C=CCOC(=O)c1ccccc1C(=O)OCC=C,Potency,[13],5.01 µM (active)
same,Potency,[14],inactive
same,activation,[12],-3.26% (inactive) and 2.9% (inactive)
same,Potency,[15],inactive
same,Potency,[2],inactive
same,Potency,[3],inactive
same,Potency,[4],inactive
same,Potency,[5],inactive
CCCCC(CC)C(=O)O (centres undefined),Potency,[1],inactive
same,Potency,[2],inactive
same,Potency,[3],inactive
same,Potency,[4],inactive
same,Potency,[5],inactive
CN1CCC2(CCN3CCc4c(oc5ccccc45)C3C2)N(C)C1=O (centres undefined),Potency,[16],inactive
same,outcome,[17],inactive
same,Potency,[2],inactive
same,Potency,[3],inactive
same,Potency,[4],inactive
N#C/C(=C\c1ccc(O)c(O)c1)C(=O)NCCc1ccccc1,outcome,[18],inactive
same,outcome,[19],inactive
same,Potency,[2],inactive
same,Potency,[3],inactive
same,Potency,[4],inactive
same,Potency,[5],inactive
